The supplement of paper PMC10849652
About 8,800 targets were measured; listed, in parts, are those with a hit and a random draw of the rest. About 0.5% of all pairs of compound and target were hits. Values without a mark were called inactive.

Each target was assayed with NC(=O)Nc1cc(-c2cccc(F)c2)sc1C(=O)N[C@H]1CCCNC1 (assay: log2 fold change, soluble protein after heating vs DMSO (PISA); higher = thermal stabilisation; K562 lysate, 10 uM; active = over 0.2 and 3.5 SD of the protein, either way, in both replicates (recomputed)).
Procedure, shortened: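 Values give the log-two fold change in thermal stability against solvent controls, from duplicates. Crude K562 extract at 1 mg/mL protein, made by dounce homogenisation in PBS pH 7.4 with 1 mM MgCl2, was treated with 10 μM compound for 30 min. After 3 min heating across 48°C-58°C, aliquots were pooled, adjusted to 0.5% NP-40 at 4°C and centrifuged at 21,000xg for 90 min. The supernatant was measured by TMTpro 16plex LC-MS/MS with channel sums equalised.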

UniProt P50995, sequence (P50995 whole entry, looked up): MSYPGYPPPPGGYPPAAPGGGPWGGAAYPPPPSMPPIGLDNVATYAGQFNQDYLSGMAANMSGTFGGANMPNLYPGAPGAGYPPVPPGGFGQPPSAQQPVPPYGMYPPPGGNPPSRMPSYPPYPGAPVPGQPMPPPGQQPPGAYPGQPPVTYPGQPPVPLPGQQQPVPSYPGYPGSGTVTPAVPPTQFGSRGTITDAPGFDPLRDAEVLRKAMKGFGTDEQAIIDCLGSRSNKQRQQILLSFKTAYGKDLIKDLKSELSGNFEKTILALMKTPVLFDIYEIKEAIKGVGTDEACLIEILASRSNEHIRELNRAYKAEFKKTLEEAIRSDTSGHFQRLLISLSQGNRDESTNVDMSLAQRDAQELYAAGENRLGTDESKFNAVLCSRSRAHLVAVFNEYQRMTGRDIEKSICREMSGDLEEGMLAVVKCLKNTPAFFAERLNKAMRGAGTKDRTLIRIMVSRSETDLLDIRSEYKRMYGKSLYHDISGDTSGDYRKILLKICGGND
UniProt P42331, sequence (P42331 whole entry, looked up): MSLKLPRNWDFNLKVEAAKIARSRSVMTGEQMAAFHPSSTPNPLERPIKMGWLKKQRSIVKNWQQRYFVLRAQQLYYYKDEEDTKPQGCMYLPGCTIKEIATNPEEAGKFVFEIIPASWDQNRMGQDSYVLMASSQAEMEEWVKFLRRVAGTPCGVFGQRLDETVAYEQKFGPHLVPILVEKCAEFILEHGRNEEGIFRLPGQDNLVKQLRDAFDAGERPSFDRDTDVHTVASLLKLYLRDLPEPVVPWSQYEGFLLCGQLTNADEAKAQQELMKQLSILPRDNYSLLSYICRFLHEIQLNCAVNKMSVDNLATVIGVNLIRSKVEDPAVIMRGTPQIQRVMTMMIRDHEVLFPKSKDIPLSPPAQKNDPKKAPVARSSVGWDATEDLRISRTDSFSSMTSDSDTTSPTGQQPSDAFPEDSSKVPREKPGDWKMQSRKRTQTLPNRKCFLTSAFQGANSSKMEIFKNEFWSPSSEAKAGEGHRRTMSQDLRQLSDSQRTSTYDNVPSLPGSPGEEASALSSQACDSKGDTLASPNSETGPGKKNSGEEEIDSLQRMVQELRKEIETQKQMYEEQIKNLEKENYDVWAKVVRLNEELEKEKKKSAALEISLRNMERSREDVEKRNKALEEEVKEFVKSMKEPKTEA
UniProt Q9NP73, sequence (Q9NP73 whole entry, looked up): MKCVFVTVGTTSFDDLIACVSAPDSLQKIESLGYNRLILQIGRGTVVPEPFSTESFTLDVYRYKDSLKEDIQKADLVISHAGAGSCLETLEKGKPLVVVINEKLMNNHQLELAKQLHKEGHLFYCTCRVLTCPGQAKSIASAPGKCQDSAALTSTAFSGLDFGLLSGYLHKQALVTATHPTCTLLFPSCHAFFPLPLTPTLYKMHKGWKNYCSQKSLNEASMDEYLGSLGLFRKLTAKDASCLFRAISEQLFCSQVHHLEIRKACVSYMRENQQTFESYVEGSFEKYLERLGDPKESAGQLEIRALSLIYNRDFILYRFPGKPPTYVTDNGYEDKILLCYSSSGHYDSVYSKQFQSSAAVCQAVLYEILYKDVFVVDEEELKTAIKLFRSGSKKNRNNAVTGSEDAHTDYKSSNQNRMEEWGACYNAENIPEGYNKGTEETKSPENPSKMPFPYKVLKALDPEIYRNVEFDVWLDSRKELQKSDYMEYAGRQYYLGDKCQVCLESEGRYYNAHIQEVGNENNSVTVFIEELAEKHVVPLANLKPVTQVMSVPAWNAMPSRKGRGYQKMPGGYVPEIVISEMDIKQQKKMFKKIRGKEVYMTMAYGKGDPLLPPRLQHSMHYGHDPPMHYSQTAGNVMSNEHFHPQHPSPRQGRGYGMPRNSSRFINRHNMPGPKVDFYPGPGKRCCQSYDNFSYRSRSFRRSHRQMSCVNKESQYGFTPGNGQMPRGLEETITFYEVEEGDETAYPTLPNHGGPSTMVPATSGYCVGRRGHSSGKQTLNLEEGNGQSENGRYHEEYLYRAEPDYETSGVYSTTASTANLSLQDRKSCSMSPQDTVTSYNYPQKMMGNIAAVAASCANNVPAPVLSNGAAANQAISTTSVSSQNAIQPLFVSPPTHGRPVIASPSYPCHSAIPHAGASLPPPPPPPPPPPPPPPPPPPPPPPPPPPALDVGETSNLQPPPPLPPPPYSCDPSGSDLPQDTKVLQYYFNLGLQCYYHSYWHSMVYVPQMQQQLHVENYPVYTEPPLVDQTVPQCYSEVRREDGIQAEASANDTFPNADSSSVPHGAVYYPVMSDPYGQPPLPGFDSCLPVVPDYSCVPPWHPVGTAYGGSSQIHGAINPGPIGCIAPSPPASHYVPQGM
UniProt Q6NXT1, sequence (Q6NXT1 whole entry, looked up): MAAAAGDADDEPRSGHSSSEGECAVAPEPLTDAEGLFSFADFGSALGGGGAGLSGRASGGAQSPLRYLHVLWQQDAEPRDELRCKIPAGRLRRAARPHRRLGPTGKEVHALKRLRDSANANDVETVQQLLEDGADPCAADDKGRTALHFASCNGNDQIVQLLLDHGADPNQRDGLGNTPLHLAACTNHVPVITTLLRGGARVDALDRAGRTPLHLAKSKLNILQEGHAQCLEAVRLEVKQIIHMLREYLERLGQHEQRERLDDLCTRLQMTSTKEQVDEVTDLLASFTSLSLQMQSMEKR
UniProt Q2VPB7, sequence (Q2VPB7 whole entry, looked up): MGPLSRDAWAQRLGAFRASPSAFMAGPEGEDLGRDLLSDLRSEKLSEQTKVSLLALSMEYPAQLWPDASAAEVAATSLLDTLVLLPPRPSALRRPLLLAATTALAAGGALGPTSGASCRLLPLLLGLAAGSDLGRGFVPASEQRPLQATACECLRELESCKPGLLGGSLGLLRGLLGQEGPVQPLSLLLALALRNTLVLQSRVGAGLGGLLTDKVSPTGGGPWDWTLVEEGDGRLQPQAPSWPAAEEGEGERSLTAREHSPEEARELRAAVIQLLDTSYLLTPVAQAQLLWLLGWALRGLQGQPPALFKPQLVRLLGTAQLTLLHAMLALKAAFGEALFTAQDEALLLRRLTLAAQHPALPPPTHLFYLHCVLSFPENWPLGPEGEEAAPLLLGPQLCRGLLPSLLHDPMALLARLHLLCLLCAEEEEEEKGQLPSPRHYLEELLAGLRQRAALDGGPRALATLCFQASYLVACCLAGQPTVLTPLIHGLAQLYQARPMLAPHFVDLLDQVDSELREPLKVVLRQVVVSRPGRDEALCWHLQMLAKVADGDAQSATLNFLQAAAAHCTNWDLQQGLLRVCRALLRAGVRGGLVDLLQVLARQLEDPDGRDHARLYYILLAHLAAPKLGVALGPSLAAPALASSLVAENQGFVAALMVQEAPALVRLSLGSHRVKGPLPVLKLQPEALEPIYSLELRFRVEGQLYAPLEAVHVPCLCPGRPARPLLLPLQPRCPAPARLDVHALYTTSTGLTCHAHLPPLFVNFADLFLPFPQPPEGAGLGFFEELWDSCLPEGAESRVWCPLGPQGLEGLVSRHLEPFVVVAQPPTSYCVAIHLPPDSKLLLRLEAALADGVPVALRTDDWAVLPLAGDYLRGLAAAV
UniProt P51649, sequence (P51649 whole entry, looked up): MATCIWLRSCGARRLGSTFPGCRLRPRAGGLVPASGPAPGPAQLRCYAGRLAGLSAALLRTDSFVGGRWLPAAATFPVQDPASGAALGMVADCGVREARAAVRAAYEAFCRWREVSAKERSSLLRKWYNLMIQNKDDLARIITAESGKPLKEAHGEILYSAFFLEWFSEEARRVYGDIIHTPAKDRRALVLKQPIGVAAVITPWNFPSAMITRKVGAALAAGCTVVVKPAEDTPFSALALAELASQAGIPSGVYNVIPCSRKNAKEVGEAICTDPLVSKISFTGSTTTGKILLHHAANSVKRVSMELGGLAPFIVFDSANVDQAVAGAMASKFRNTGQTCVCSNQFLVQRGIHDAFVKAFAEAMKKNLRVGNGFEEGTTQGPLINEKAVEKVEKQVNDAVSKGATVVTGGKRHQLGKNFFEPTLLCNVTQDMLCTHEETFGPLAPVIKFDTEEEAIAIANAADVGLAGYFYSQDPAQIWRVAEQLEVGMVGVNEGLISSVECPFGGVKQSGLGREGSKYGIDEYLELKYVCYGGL
UniProt Q8N6T3, sequence (Q8N6T3 whole entry, looked up): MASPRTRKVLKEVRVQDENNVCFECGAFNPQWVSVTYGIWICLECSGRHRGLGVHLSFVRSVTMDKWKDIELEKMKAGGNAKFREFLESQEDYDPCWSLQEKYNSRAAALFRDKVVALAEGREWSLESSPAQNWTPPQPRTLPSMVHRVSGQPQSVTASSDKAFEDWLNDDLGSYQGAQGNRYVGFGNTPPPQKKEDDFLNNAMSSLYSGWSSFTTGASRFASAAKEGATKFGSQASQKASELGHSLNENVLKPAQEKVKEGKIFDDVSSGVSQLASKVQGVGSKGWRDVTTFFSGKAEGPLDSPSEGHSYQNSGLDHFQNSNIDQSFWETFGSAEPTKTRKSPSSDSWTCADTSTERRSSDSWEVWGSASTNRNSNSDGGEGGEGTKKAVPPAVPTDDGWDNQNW
UniProt Q9ULX6, sequence (Q9ULX6 whole entry, looked up): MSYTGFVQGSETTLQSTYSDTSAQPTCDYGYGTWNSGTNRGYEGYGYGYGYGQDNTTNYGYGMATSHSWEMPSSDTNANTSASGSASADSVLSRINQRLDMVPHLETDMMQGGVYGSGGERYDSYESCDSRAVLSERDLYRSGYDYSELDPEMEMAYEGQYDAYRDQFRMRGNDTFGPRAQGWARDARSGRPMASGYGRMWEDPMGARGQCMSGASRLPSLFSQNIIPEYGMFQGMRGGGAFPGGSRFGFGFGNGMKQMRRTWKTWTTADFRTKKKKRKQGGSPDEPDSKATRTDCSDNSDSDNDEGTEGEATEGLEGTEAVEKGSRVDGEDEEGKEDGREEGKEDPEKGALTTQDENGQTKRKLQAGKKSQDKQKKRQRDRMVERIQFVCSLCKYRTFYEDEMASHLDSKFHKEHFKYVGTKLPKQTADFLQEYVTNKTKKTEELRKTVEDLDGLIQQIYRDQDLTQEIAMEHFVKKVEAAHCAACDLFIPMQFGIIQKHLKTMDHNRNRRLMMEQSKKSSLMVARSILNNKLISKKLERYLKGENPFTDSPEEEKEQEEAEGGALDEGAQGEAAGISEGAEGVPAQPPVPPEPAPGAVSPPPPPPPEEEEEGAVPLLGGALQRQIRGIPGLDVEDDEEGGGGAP

Target | log2 fold change
ARHGAP25 isoform 4 (UniProt P42331) | 0.017
ARAF (UniProt P10398) | 0.011
ANP32A (UniProt P39687) | -0.097
ALDH5A1 isoform 2 (UniProt P51649) | 0.04
ANP32E (UniProt Q9BTT0) | -0.011
AKAP8L (UniProt Q9ULX6) | 0.055
ABHD13 (UniProt Q7L211) | -0.029
ANXA11 (UniProt P50995) | -0.002
ADD1 isoform 3 (UniProt P35611) | 0.007
AK2 (UniProt P54819) | -0.066
AKAP8 (UniProt O43823) | 0.084
ARFGAP1 (UniProt Q8N6T3) | 0.063
ANAPC7 (UniProt Q9UJX3) | 0.03
ALDH6A1 (UniProt Q02252) | 0.018
ANKRD27 (UniProt Q96NW4) | 0.05
ALG13 (UniProt Q9NP73) | -0.004
ASB6 (UniProt Q9NWX5) | -0.01
ACAT1 (UniProt P24752) | -0.001
ANKRD54 (UniProt Q6NXT1) | -0.013
AKT2 (UniProt P31751) | 0.019
AP5B1 (UniProt Q2VPB7) | 0.324 (active)
ANXA1 (UniProt P04083) | -0.015
ARHGAP21 (UniProt Q5T5U3) | 0.053
